According to PubChem BioAssay AID1159580 (chemical genetic matrix, 2015):
About 2,000 (36%) of roughly 5,500 compounds were called active. Not shown: some 18% with an inconclusive outcome. Rule as the data show it: active = normalized growth mostly below about 0.91 (no sharp cut-off); inconclusive = no clear call, values can overlap the other calls; inactive = mostly above about 0.92. Some of the results follow.

Assay: chemical genetic growth profiling, strain panel (AID 1159580);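 also: tested at 20 µM; growth read once vehicle control cultures reached saturation at 30 °C; 1 = growth at the plate median or of vehicle wells; lower values mean less growth of the strain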
Details: growth OD

Measured: normalized growth

CCOCN(C(=O)CCl)c1c(C)cccc1CC
inactive: S. cerevisiae deletion strains, locus YJR043C, strain POL32, stronger effect = lower value 0.983 | S. cerevisiae deletion strains, locus YJR075W, strain HOC1, stronger effect = lower value 0.993 | S. cerevisiae deletion strains, locus YKL009W, strain mrt4, stronger effect = lower value 0.989 | S. cerevisiae deletion strains, locus YKL068W, stronger effect = lower value 0.973 | S. cerevisiae deletion strains, locus YKL085W, strain MDH1 (second series), stronger effect = lower value 0.991 | S. cerevisiae deletion strains, locus YKL085W, strain MDH1, stronger effect = lower value 0.991 | S. cerevisiae deletion strains, locus YKL160W, strain elf1, stronger effect = lower value 0.995 | S. cerevisiae deletion strains, locus YKL190W, strain CNB1, stronger effect = lower value 0.983 | S. cerevisiae deletion strains, locus YKR001C, strain vps1, stronger effect = lower value 0.986 | S. cerevisiae deletion strains, locus YKR026C, strain gcn3, stronger effect = lower value 0.985 | S. cerevisiae deletion strains, locus YKR091W, strain srl3, stronger effect = lower value 0.988 | S. cerevisiae deletion strains, locus YLL001W, strain dnm1, stronger effect = lower value 0.989 | S. cerevisiae deletion strains, locus YLL026W, stronger effect = lower value 0.991 | S. cerevisiae deletion strains, locus YLL041C, strain sdh2, stronger effect = lower value 0.988 | S. cerevisiae deletion strains, locus YLR027C, strain aat2, stronger effect = lower value 0.976 | S. cerevisiae deletion strains, locus YLR039C, strain RIC1, stronger effect = lower value 0.994 | S. cerevisiae deletion strains, locus YLR058C, strain SHM2, stronger effect = lower value 0.986 | S. cerevisiae deletion strains, locus YLR102C, strain apc9, stronger effect = lower value 0.974 | S. cerevisiae deletion strains, locus YLR221C, strain rsa3, stronger effect = lower value 0.981 | S. cerevisiae deletion strains, locus YLR258W, strain gsy2, stronger effect = lower value 1.02 | S. cerevisiae deletion strains, locus YLR262C, strain YPT6 (second series), stronger effect = lower value 0.969 | S. cerevisiae deletion strains, locus YLR262C, strain YPT6, stronger effect = lower value 1.01 | S. cerevisiae deletion strains, locus YLR268W, strain sec22, stronger effect = lower value 0.979 | S. cerevisiae deletion strains, locus YLR320W, strain mms22, stronger effect = lower value 0.986 | S. cerevisiae deletion strains, locus YLR330W, strain CHS5, stronger effect = lower value 0.977 | S. cerevisiae deletion strains, locus YLR342W, strain FKS1 (second series), stronger effect = lower value 0.98 | S. cerevisiae deletion strains, locus YLR342W, strain FKS1, stronger effect = lower value 0.978 | S. cerevisiae deletion strains, locus YLR357W, strain rsc2, stronger effect = lower value 0.961 | S. cerevisiae deletion strains, locus YLR370C, strain arc18, stronger effect = lower value 0.995 | S. cerevisiae deletion strains, locus YLR371W, strain rom2, stronger effect = lower value 0.963 | S. cerevisiae deletion strains, locus YLR384C, strain iki3, stronger effect = lower value 0.98 | S. cerevisiae deletion strains, locus YLR418C, strain cdc73, stronger effect = lower value 1.03 | S. cerevisiae deletion strains, locus YML016C, strain PPZ1, stronger effect = lower value 0.992 | S. cerevisiae deletion strains, locus YML032C, strain rad52, stronger effect = lower value 0.969 | S. cerevisiae deletion strains, locus YML120C, strain ndi1, stronger effect = lower value 0.99 | S. cerevisiae deletion strains, locus YML124C, strain tub3, stronger effect = lower value 0.972 | S. cerevisiae deletion strains, locus YMR058W, strain fet3, stronger effect = lower value 0.988 | S. cerevisiae deletion strains, locus YMR078C, strain ctf18, stronger effect = lower value 0.959 | S. cerevisiae deletion strains, locus YMR125W, strain sto1, stronger effect = lower value 0.988 | S. cerevisiae deletion strains, locus YMR129W, stronger effect = lower value 0.982 | S. cerevisiae deletion strains, locus YMR205C, strain PFK2, stronger effect = lower value 0.996 | S. cerevisiae deletion strains, locus YMR223W, strain ubp8, stronger effect = lower value 0.984 | S. cerevisiae deletion strains, locus YMR231W, strain pep5, stronger effect = lower value 0.981 | S. cerevisiae deletion strains, locus YMR263W, strain SAP30, stronger effect = lower value 0.983 | S. cerevisiae deletion strains, locus YMR307W, strain GAS1, stronger effect = lower value 1 | S. cerevisiae deletion strains, locus YNL067W, strain RPL9B, stronger effect = lower value 0.995 | S. cerevisiae deletion strains, locus YNL071W, strain lat1, stronger effect = lower value 0.989 | S. cerevisiae deletion strains, locus YNL128W, strain TEP1, stronger effect = lower value 0.978 | S. cerevisiae deletion strains, locus YNL153C, strain GIM3, stronger effect = lower value 1 | S. cerevisiae deletion strains, locus YNL209W, strain ssb2, stronger effect = lower value 0.998 | S. cerevisiae deletion strains, locus YNL233W, strain BNI4, stronger effect = lower value 0.996 | S. cerevisiae deletion strains, locus YNL248C, strain rpa49, stronger effect = lower value 0.984 | S. cerevisiae deletion strains, locus YNL250W, strain rad50, stronger effect = lower value 0.977 | S. cerevisiae deletion strains, locus YNL271C, strain bni1, stronger effect = lower value 0.994 | S. cerevisiae deletion strains, locus YNL298W, strain CLA4, stronger effect = lower value 0.968 | S. cerevisiae deletion strains, locus YNL307C, strain MCK1, stronger effect = lower value 0.982 | S. cerevisiae deletion strains, locus YNL322C, strain KRE1 (second series), stronger effect = lower value 0.98 | S. cerevisiae deletion strains, locus YNL322C, strain KRE1, stronger effect = lower value 0.982 | S. cerevisiae deletion strains, locus YNR049C, strain mso1, stronger effect = lower value 0.986 | S. cerevisiae deletion strains, locus YNR052C, strain pop2, stronger effect = lower value 0.957 | S. cerevisiae deletion strains, locus YOL006C, strain TOP1, stronger effect = lower value 1.02 | S. cerevisiae deletion strains, locus YOL012C, strain htz1 0.911 | S. cerevisiae deletion strains, locus YOL147C, strain pex11, stronger effect = lower value 0.981 | S. cerevisiae deletion strains, locus YOR001W, strain rrp6, stronger effect = lower value 0.969 | S. cerevisiae deletion strains, locus YOR061W, strain CKA2, stronger effect = lower value 0.999 | S. cerevisiae deletion strains, locus YOR069W, strain VPS5, stronger effect = lower value 0.987 | S. cerevisiae deletion strains, locus YOR070C, strain gyp1, stronger effect = lower value 0.98 | S. cerevisiae deletion strains, locus YOR080W, strain dia2, stronger effect = lower value 0.975 | S. cerevisiae deletion strains, locus YOR083W, strain WHI5, stronger effect = lower value 1 | S. cerevisiae deletion strains, locus YOR106W, strain vam3, stronger effect = lower value 1 | S. cerevisiae deletion strains, locus YOR136W, strain idh2, stronger effect = lower value 0.98 | S. cerevisiae deletion strains, locus YOR144C, strain elg1, stronger effect = lower value 0.961 | S. cerevisiae deletion strains, locus YOR184W, strain ser1, stronger effect = lower value 0.986 | S. cerevisiae deletion strains, locus YOR265W, strain rbl2, stronger effect = lower value 1 | S. cerevisiae deletion strains, locus YOR270C, strain vph1, stronger effect = lower value 1.01 | S. cerevisiae deletion strains, locus YOR290C, strain snf2, stronger effect = lower value 1 | S. cerevisiae deletion strains, locus YOR316C, strain cot1, stronger effect = lower value 0.978 | S. cerevisiae deletion strains, locus YPL051W, strain arl3, stronger effect = lower value 0.99 | S. cerevisiae deletion strains, locus YPL055C, strain LGE1, stronger effect = lower value 1 | S. cerevisiae deletion strains, locus YPL078C, strain atp4, stronger effect = lower value 0.985 | S. cerevisiae deletion strains, locus YPL106C, strain sse1, stronger effect = lower value 1.01 | S. cerevisiae deletion strains, locus YPL240C, strain hsp82, stronger effect = lower value 0.995 | S. cerevisiae deletion strains, locus YPL241C, strain CIN2, stronger effect = lower value 0.99 | S. cerevisiae deletion strains, locus YPR119W, strain clb2, stronger effect = lower value 0.964 | S. cerevisiae deletion strains, locus YPR141C, strain kar3, stronger effect = lower value 0.987 | S. cerevisiae deletion strains, locus YPR163C, strain tif3, stronger effect = lower value 0.958 | S. cerevisiae deletion strains, locus YPR167C, strain met16, stronger effect = lower value 0.987 | S. cerevisiae deletion strains, strain wtn01, stronger effect = lower value 0.967 | S. cerevisiae strains, strain wild type, stronger effect = lower value 0.993
